# According to paper PMC4336329 (PLoS ONE, 2015):
# The campaign covered roughly 310,000 compounds. About 2,200 (0.71%) showed an effect of 50% or more. Effects have a minus sign here. For the sample, strong results were picked, then their nearest neighbours and some compounds at random.
# Biological target: human ether-à-go-go-related gene (hERG) potassium channel (human, UniProt Q12809)
# Test: primary screen, population patch clamp on CHO cells stably expressing hERG; higher = less effect of the substance
# Method: Briefly, Chinese hamster ovary (CHO) cells stably expressing the hERG channel were dislodged from tissue culture flasks and dispensed into PPC plates. […] During the recording, background leak currents were estimated by a 100 ms step to -80 mV from an initial holding potential of -70 mV and subtracted from the subsequent current measurement. The campaign was conducted in two phases using slight differences in recording protocol. In the first phase, the initial voltage pulse used a 100 ms step to -30 mV from a holding potential of -70 mV, a 2 s conditioning step to +25 mV, and a 2 s test step to -30 mV. During the second phase of the screen, the potential during the conditioning step was raised to +45 mV. In both phases of the campaign, a secondary voltage pulse was applied using the same parameters as the second phase initial pulse. The initial and secondary pulses were applied in the absence of compound, and upon application of 1 μM and 10 μM test concentrations. Small molecule effects on hERG current density were quantified by […].
# Sequence of human ether-à-go-go-related gene (hERG) potassium channel (Q12809 whole entry, looked up): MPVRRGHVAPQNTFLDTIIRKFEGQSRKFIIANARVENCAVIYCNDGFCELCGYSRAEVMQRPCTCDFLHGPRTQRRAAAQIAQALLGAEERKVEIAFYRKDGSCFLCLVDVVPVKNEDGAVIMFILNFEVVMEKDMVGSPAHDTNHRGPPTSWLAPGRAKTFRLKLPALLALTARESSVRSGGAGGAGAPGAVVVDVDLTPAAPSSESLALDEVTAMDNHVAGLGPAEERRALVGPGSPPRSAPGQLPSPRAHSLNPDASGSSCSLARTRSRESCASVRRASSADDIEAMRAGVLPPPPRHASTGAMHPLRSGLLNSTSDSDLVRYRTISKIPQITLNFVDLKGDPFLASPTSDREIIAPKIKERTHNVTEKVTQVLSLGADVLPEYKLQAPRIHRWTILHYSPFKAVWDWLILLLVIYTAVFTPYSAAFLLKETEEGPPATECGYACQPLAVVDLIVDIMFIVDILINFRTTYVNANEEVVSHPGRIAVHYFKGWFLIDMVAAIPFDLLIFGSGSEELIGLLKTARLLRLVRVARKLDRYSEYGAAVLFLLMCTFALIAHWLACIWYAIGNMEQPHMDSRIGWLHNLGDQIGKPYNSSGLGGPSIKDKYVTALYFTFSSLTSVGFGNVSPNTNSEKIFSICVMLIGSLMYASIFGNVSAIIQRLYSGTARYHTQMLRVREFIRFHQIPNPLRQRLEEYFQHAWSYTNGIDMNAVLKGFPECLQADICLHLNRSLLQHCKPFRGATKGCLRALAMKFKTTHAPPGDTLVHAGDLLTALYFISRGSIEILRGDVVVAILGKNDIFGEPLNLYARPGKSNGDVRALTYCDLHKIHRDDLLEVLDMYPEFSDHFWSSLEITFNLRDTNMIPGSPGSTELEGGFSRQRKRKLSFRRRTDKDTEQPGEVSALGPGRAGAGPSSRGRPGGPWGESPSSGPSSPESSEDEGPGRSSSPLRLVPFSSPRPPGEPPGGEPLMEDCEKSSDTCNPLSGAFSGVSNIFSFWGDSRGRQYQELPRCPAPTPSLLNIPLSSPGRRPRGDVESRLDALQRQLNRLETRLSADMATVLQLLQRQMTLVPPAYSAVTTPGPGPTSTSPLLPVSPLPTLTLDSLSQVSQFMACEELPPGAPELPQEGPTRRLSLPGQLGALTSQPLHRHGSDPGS
row,Structure (SMILES),"hERG current change (%, negative = inhibition) at 1uM [%]"
1,Cl.O=C(CN1CCCCC1)c1ccc(F)cc1,7.09
2,Cc1nc2sccn2c(=O)c1S(=O)(=O)NCCc1ccccc1,-10.2
3,CC(=O)Oc1c(C)c2c3c(c1OC(C)=O)[C@@H](C)CC[C@@H]3[C@@H](C)C[C@H]2C=C(C)C,11.1
4,COc1ccc(S(=O)(=O)N2CCCCC2)cc1NC(=O)c1ccc([N+](=O)[O-])o1,12.4
5,O=S(=O)(c1ccccc1)N1CCC(O)(CN2CCN(c3ccccc3)CC2)CC1,14.8
6,CCN(CC)c1ccc(NC(=O)C2CCC(CNc3c(N4CCCC4)c(=O)c3=O)CC2)c(C)c1 (stereo not shown),13.6
7,O=C(CN1CCC(n2cnc3cc(F)ccc32)CC1)Nc1ccccc1Br,-23.5
8,Cn1c(SCC(=O)NCc2ccco2)nnc1-c1cccs1,8.99
9,CCCCn1c(NC(=O)c2ccc(Br)o2)c(C(=O)OCC)c2nc3ccccc3nc21,-17.9
10,CCN1CCCC1CNC(=O)c1cc2cc(OC)c(OC)cc2[nH]1 (stereo not shown),16.2
11,O=C(CSc1n[nH]c(=O)n1Cc1ccco1)Nc1ccccc1Cl,6.62
12,O=C(CCc1nnc2ccc(N3CCCC3)nn12)Nc1cc(F)ccc1F,-9.58
13,CCNC(=S)N1CCc2ccccc2C1,9.59
14,O=C(Nc1ccc(Cl)cn1)Nc1ccccc1F,0.928
15,CCCCCNC(=O)[C@@H]1CSC2c3ccccc3C(=O)N21 (stereo partly shown),14
16,O=C(O)CC1(CC(=O)Nc2ccc(C(F)(F)F)cc2)CCCC1,15.6
17,CCCCCC(=O)Nc1cc(N(C)C)nc2ccccc12,-77.9
18,CN1CCN(c2ccc([N+](=O)[O-])cc2C(=O)Nc2ccccc2)CC1,-59.8
19,Cc1ccc(C(=O)N/C(=C\c2ccc(F)cc2)C(=O)NCCN2CCOCC2)cc1,-79.1
20,CCN(CC)CCn1c(=N)n(CC(O)c2ccco2)c2ccccc21.Cl (stereo not shown),-54.6
21,CCCN(CCC)CCCNC(=O)c1cn(CC)c2ccc(S(=O)(=O)N(C)C3CCCCC3)cc2c1=O,-46.1
22,O=C(Cc1ccc(Cl)cc1)N1CCc2ccccc2C1,21.7
